Measurements: PubChem BioAssay AID1159580 (chemical genetic matrix, 2015)
Several values for one entry are separate records, joined by “and”; a condition that tells them apart may be missing. Identical values can stand only once. The whole screen tested about 5,500 compounds, of which about 2,000 (36%) were called active. About 18% were inconclusive and are not listed. Cut-off read from the data, not from the text of the source: active = normalized growth mostly below about 0.91 (no sharp cut-off); inconclusive = no clear call, values can overlap the other calls; inactive = mostly above about 0.92. This is one part of the list.

Assay: chemical genetic growth profiling, strain panel (AID 1159580);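 note: tested at 20 µM; growth read once vehicle control cultures reached saturation at 30 °C; 1 = growth at the plate median or of vehicle wells; lower values mean less growth of the strain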
Conditions: S. cerevisiae deletion strains, growth OD

Measured: normalized growth

Fc1cccc(Cl)c1CSc1nncn1-c1ccc(OCc2ccccc2)cc1
inactive: locus YAL013W, strain DEP1, stronger effect = lower value 0.976 | locus YAR019C, strain CDC15, stronger effect = lower value 0.991 | locus YBL105C, strain PKC1, stronger effect = lower value 1.01 | locus YBR135W, strain CKS1, stronger effect = lower value 1 | locus YBR136W, strain MEC1, stronger effect = lower value 1 | locus YBR160W, strain CDC28, stronger effect = lower value 1.01 | locus YBR229C, strain ROT2, stronger effect = lower value 0.991 | locus YCL061C, strain MRC1, stronger effect = lower value 0.968 | locus YDL017W, strain CDC7, stronger effect = lower value 1.01 | locus YDL028C, strain MPS1, stronger effect = lower value 1 | locus YDL101C, strain DUN1, stronger effect = lower value 0.997 and 0.986 | locus YDL108W, strain KIN28, stronger effect = lower value 1 | locus YDL132W, strain cdc53, stronger effect = lower value 0.994 | locus YDL214C, strain PRR2, stronger effect = lower value 0.97 | locus YDR052C, strain DBF4, stronger effect = lower value 0.996 | locus YDR054C, strain cdc34, stronger effect = lower value 1.01 | locus YDR150W, strain NUM1, stronger effect = lower value 0.909 | locus YDR226W, strain ADK1, stronger effect = lower value 0.999 | locus YDR477W, strain SNF1, stronger effect = lower value 0.983 | locus YEL061C, strain CIN8, stronger effect = lower value 0.956 | locus YER123W, strain YCK3, stronger effect = lower value 0.958 | locus YER133W, strain GLC7, stronger effect = lower value 0.974 | locus YFL009W, strain cdc4, stronger effect = lower value 1.01 | locus YFL029C, strain CAK1, stronger effect = lower value 1 | locus YFR003C, strain YPI1, stronger effect = lower value 1.01 | locus YFR019W, strain FAB1, stronger effect = lower value 0.955 | locus YFR028C, strain CDC14, stronger effect = lower value 0.997 | locus YGR040W, strain KSS1, stronger effect = lower value 0.979 | locus YGR052W, strain FMP48, stronger effect = lower value 1.05 | locus YGR078C, strain PAC10, stronger effect = lower value 0.984 | locus YGR092W, strain DBF2, stronger effect = lower value 0.988 | locus YHR030C, strain SLT2, stronger effect = lower value 0.811 and 1.12 | locus YHR079C, strain IRE1, stronger effect = lower value 1.03 | locus YHR082C, strain KSP1, stronger effect = lower value 1.24 | locus YHR087W, strain rtc3, stronger effect = lower value 0.983 | locus YHR205W, strain SCH9, stronger effect = lower value 0.955 | locus YIL147C, strain SLN1, stronger effect = lower value 1 | locus YJL095W, strain BCK1, stronger effect = lower value 1.04 | locus YJL128C, strain PBS2, stronger effect = lower value 1.01 | locus YJL157C, strain FAR1, stronger effect = lower value 0.969 | locus YJR016C, strain ILV3, stronger effect = lower value 0.997 | locus YJR043C, strain POL32, stronger effect = lower value 0.98 | locus YJR066W, strain TOR1 (second series), stronger effect = lower value 0.967 | locus YJR066W, strain TOR1, stronger effect = lower value 1.23 | locus YJR075W, strain HOC1, stronger effect = lower value 0.988 | locus YKL048C, strain ELM1, stronger effect = lower value 0.977 | locus YKL067W, strain YNK1, stronger effect = lower value 0.999 | locus YKL101W, strain HSL1, stronger effect = lower value 0.989 | locus YKL190W, strain CNB1, stronger effect = lower value 0.985 | locus YKL193C, strain SDS22, stronger effect = lower value 0.996 | locus YKL203C, strain TOR2, stronger effect = lower value 1.06 | locus YLR039C, strain RIC1, stronger effect = lower value 0.792 | locus YLR058C, strain SHM2 (second series), stronger effect = lower value 0.991 | locus YLR085C, strain ARP6, stronger effect = lower value 0.831 | locus YLR113W, strain HOG1, stronger effect = lower value 1.01 | locus YLR133W, strain CKI1, stronger effect = lower value 0.949 | locus YLR262C, strain YPT6, stronger effect = lower value 0.838 | locus YLR403W, strain SFP1, stronger effect = lower value 0.965 | locus YML070W, strain DAK1, stronger effect = lower value 0.958 | locus YML094W, strain GIM5, stronger effect = lower value 0.948 | locus YMR001C, strain CDC5, stronger effect = lower value 1 | locus YMR205C, strain PFK2 (second series), stronger effect = lower value 0.965 | locus YMR219W, strain ESC1, stronger effect = lower value 0.985 | locus YMR263W, strain SAP30, stronger effect = lower value 0.963 | locus YMR277W, strain FCP1, stronger effect = lower value 0.988 | locus YNL006W, strain LST8, stronger effect = lower value 0.994 | locus YNL020C, strain ARK1, stronger effect = lower value 0.963 | locus YNL153C, strain GIM3, stronger effect = lower value 0.977 | locus YNL161W, strain CBK1, stronger effect = lower value 0.973 | locus YNL183C, strain NPR1, stronger effect = lower value 0.98 | locus YNL207W, strain RIO2, stronger effect = lower value 1 | locus YNL222W, strain SSU72, stronger effect = lower value 0.995 | locus YNL298W, strain CLA4 (second series), stronger effect = lower value 0.929 | locus YNL307C, strain MCK1 (second series), stronger effect = lower value 0.963 | locus YNL322C, strain KRE1, stronger effect = lower value 0.988 | locus YNR030W, strain Alg12, stronger effect = lower value 0.964 | locus YOL078W, strain AVO1, stronger effect = lower value 0.977 | locus YOL136C, strain PFK27, stronger effect = lower value 0.952 | locus YOR061W, strain CKA2, stronger effect = lower value 0.982 | locus YOR119C, strain RIO1, stronger effect = lower value 1.04 | locus YOR231W, strain MKK1, stronger effect = lower value 1.05 | locus YOR329C, strain SCD5, stronger effect = lower value 1 | locus YPL031C, strain PHO85, stronger effect = lower value 0.986 | locus YPL055C, strain LGE1, stronger effect = lower value 0.847 | locus YPL153C, strain RAD53, stronger effect = lower value 0.992 | locus YPL204W, strain HRR25, stronger effect = lower value 0.973 | locus YPL209C, strain IPL1, stronger effect = lower value 0.994 | locus YPL241C, strain CIN2, stronger effect = lower value 0.949 | locus YPL256C, strain CLN2, stronger effect = lower value 0.983 | locus YPR025C, strain CCL1, stronger effect = lower value 1.01 | locus YPR106W, strain ISR1, stronger effect = lower value 0.987 | locus YPR111W, strain DBF20, stronger effect = lower value 0.986 | locus YPR135W, strain CTF4, stronger effect = lower value 0.832 | strain NNK1, stronger effect = lower value 0.984 | strain TSCII, stronger effect = lower value 0.986
